Assay [1] can be described thus: antimalarial activity against Dd2 strain (AID 2302;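 active means growth inhibition above 50% at the single 2 µM test dose, taken to imply half-maximal potency below 2 µM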;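 further: 0% = DMSO untreated growth and 100% = chloroquine plus artemisinin killed control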). The note with it: P. falciparum Dd2 in RBCs, LDH growth readout, 72 h; at 2 µM; stronger effect = higher value.
Assay [2] is described as follows: human hepatoma cell viability loss – ATP luminescence, cytotoxicity control for P. falciparum antimalarial project, primary screen (AID 2303;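 active means inhibition above 50%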;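 further: 0% = DMSO wells and 100% = digitonin-killed cells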). As to conditions: HepG2 viability, 24-48 h, at 10 µM, stronger effect = higher value.
Assay [3] deals with L-lactate dehydrogenase (Plasmodium falciparum (isolate CDC / Honduras)) (UniProt Q27743). The experiment in a line: PfLDH activity inhibition – cell lysate, 3D7 strain, counter-screen for P. falciparum growth inhibition project (AID 2304).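 Further: 0% = vehicle and 100% = reference inhibitor.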 The note with it: P. falciparum 3D7 crude extract, LDH APAD/NBT absorbance; at 2 µM; stronger effect = higher value. For orientation: The purpose of a counterscreen is to sort out artefacts and off-target activity.

Assay [4] in a line: inhibition of 3D7 malaria parasite growth – strain 3D7 (AID 2306).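 Further: 0% = DMSO wells and 100% = chloroquine plus artemisinin control wells.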 As to conditions: P. falciparum 3D7 erythrocytic growth, LDH absorbance, 72 h; at 2 µM; stronger effect = higher value.
In assay [5] the target is Calcium-dependent protein kinase 1 (Plasmodium falciparum (isolate 3D7)) (UniProt P62344). The experiment in a line: PfCDPK1 kinase inhibitors, biochemical, TCAMS library (AID 1159585; cut-off not given, nearly all actives have IC50 up to about 0.98 µM;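 further: inhibitors leave more ATP so luminescence rises with inhibition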). The note with it: recombinant PfCDPK1, Kinase-Glo ATP depletion luminescence. (In general: Kinase-Glo reads ATP consumption through a luciferase reaction.)
The target of assay [6] is Plasmodium falciparum protein kinase 6 (PK6, PF3D7_1337100) (UniProt Q8IDW1). Briefly: PfPK6 kinase inhibitors, biochemical, TCAMS library (AID 1159586). As to conditions: recombinant PfPK6, Kinase-Glo ATP depletion luminescence.
Assay [7] addresses Protein kinase 7 (PK7), Plasmodium falciparum 3D7 (PF3D7_0213400) (UniProt Q7YTF7). The experiment in a line: inhibition of Plasmodium PK7 catalytic activity – biochemical, TCAMS antimalarial set, Kinase-Glo luminescence (AID 1159587). The note with it: recombinant PfPK7, Kinase-Glo ATP depletion luminescence.
Assay [8] deals with Calcium-dependent protein kinase 4 (Plasmodium falciparum (isolate 3D7)) (UniProt Q8IBS5). The experiment in a line: PfCDPK4 kinase inhibitors, biochemical, TCAMS library (AID 1159588; cut-off not given, nearly all actives have IC50 up to about 0.91 µM). The note with it: recombinant PfCDPK4, Kinase-Glo ATP depletion luminescence.

A number with no mark means an inactive call. For some of these results: Measured potencies and affinities stand elsewhere. Calls of active or inactive are those of the source. Unless noted, how the calls were made is not given here.

Calcium-dependent protein kinase 4 (Plasmodium falciparum (isolate 3D7)), sequence (Q8IBS5 whole entry, looked up): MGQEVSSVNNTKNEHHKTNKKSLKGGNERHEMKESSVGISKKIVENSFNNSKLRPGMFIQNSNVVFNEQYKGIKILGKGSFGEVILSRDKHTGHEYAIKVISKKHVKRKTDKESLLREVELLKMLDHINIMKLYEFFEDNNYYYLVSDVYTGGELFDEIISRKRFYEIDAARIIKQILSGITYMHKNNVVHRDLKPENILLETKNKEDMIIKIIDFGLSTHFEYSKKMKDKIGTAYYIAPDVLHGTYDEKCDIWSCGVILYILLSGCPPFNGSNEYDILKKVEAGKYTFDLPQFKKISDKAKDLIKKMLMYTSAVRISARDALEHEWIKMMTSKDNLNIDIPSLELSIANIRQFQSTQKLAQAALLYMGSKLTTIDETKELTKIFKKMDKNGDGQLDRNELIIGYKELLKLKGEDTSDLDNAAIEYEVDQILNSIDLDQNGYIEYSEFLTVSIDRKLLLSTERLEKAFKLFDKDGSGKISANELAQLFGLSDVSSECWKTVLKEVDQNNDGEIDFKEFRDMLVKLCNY
Protein kinase 7 (PK7), Plasmodium falciparum 3D7 (PF3D7_0213400), sequence (Q7YTF7 1-343): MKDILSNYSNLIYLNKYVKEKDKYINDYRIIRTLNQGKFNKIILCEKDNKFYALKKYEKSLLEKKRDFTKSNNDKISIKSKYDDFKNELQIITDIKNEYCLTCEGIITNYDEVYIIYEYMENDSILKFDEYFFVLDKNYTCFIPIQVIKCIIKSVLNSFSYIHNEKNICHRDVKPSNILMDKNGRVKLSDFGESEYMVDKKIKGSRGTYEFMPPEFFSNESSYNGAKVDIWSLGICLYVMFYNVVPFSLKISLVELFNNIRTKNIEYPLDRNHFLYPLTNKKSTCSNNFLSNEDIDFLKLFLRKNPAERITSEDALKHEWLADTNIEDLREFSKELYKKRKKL
L-lactate dehydrogenase (Plasmodium falciparum (isolate CDC / Honduras)), sequence (Q27743 whole entry, looked up): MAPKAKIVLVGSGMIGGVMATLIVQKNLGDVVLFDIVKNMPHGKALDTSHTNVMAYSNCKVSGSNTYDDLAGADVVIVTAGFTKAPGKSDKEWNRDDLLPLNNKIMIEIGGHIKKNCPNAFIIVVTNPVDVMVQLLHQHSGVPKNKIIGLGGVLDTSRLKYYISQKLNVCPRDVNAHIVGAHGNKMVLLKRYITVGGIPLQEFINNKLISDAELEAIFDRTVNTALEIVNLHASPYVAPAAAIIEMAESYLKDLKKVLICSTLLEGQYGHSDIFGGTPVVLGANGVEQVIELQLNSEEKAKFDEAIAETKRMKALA
Plasmodium falciparum protein kinase 6 (PK6, PF3D7_1337100), sequence (Q8IDW1 1-305): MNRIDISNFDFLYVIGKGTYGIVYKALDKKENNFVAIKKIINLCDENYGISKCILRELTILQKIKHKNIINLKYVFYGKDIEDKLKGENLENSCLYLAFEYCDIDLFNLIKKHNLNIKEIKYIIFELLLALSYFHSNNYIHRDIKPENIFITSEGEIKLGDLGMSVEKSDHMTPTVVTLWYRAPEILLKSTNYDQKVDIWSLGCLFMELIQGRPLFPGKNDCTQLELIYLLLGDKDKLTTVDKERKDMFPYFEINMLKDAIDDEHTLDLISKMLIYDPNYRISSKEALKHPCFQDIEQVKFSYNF
Calcium-dependent protein kinase 1 (Plasmodium falciparum (isolate 3D7)), sequence (P62344 whole entry, looked up): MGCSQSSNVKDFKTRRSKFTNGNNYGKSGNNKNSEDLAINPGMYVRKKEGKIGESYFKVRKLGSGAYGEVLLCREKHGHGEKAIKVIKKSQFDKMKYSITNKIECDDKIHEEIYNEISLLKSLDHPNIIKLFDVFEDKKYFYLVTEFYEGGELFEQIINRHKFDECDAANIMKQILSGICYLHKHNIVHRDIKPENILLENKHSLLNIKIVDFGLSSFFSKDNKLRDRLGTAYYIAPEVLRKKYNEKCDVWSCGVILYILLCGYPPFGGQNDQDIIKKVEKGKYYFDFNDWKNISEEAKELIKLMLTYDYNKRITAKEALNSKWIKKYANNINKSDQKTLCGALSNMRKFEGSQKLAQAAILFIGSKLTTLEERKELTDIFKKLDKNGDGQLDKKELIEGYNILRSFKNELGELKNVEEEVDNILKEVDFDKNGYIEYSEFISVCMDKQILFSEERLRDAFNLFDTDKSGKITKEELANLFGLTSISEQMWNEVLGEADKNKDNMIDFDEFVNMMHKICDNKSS

As to `CC(=O)N1Cc2ccccc2C1=O`, the results for the growth inhibition in assay [1] and in assay [4] were -1% and 97% (active), respectively. In addition, the figures for the inhibition in assay [2] and in assay [3] were 10% and -4%, respectively. The result in assay [5], in assay [6], in assay [7] and in assay [8] was inactive.
As for `COc1ccc(NC(=O)[C@H](C)Nc2cc(C)nc(NCC3CCCCC3)n2)cc1`, the growth inhibition in assay [1] was 13%; in assay [4] it was 92% (active). Besides, the inhibition (commonly the drop in the measured response relative to a control, in per cent) in assay [2] was 12%; in assay [3], -3%. Moreover, the outcome in assay [5], in assay [6], in assay [7] and in assay [8] was inactive.
Take `CCNc1cc(C(=O)N[C@@H](Cc2ccccc2)[C@H](O)CNC2C3CC4CC(C3)CC2C4)cc(N2CCCCS2(=O)=O)c1` (stereo not given in full): the growth inhibition is 96% (active) in assay [1] and 97% (active) in assay [4]. Moreover, the inhibition in assay [2] is -2%; in assay [3] it was 6%. Further, the outcome in assay [5], in assay [6], in assay [7] and in assay [8] was inactive.
Consider `N#Cc1ccccc1S(=O)(=O)N1CCCC(CNC(=O)[C@H](CC2CCCCC2)NC(=O)c2cc3ccccc3s2)C1` (stereo not given in full), for which the growth inhibition was 92% (active) in assay [1] and 97% (active) in assay [4]. Moreover, the inhibition in assay [2] is 9%; in assay [3], -2%. Besides, the result in assay [5], in assay [6], in assay [7] and in assay [8] was inactive.
As for `CC(=O)Nc1ccc(CN(Cc2ccc(OC(C)(C)C)cc2)Cc2ccc3c(c2)OCCO3)cc1`, the results for the growth inhibition in assay [1] and in assay [4] were 75% (active) and 91% (active), respectively. The results for the inhibition in assay [2] and in assay [3] were 7% and 5%, respectively. The outcome in assay [5], in assay [6], in assay [7] and in assay [8] was inactive.
On to `CN1CCN(Cc2c(O)ccc3c(=O)c(Oc4ccc(C(C)(C)C)cc4)c(C(F)(F)F)oc23)CC1`, for which the values for the growth inhibition in assay [1] and in assay [4] were 88% (active) and 99% (active), respectively. Moreover, the inhibition was -13% in assay [2] and 4% in assay [3]. Moreover, the outcome in assay [5], in assay [6], in assay [7] and in assay [8] was inactive.
In the case of `O=C(Nc1cccc(CN2CCCN(Cc3ccc(O)cc3)CC2)c1)c1ccc(Cl)c(Cl)c1`, the growth inhibition in assay [1] was 81% (active); in assay [4], 103% (active). Also, the inhibition is 22% in assay [2] and -1% in assay [3]. For the same molecule, the outcome in assay [5], in assay [6], in assay [7] and in assay [8] was inactive.
Consider `CC(=O)Nc1ccc(C(=O)Nc2ccc(-c3cccc(-c4nc5ccc(F)cc5[nH]4)c3)cc2)cn1`, for which the growth inhibition is 84% (active) in assay [1] and 100% (active) in assay [4]. In addition, the inhibition was 13% in assay [2] and -2% in assay [3]. Also, the outcome in assay [5], in assay [6], in assay [7] and in assay [8] was inactive.
As to `COc1ccc(C2N=C(N)N=C(N)N2c2ccc(Cl)cc2)cc1OC` (stereo not given), the values for the growth inhibition in assay [1] and in assay [4] were 4% and 85% (active), respectively. Moreover, the inhibition in assay [2] was 4%; in assay [3] it was -1%. The outcome in assay [5], in assay [6], in assay [7] and in assay [8] was inactive.
Turning to `Cc1[nH]c(-c2ccc(F)cc2)cc1C(=O)NC1CCN(Cc2ccccc2)CC1`, the figures for the growth inhibition in assay [1] and in assay [4] were 9% and 84% (active), respectively. Also, the figures for the inhibition in assay [2] and in assay [3] were 6% and -2%, respectively. The outcome in assay [5], in assay [6], in assay [7] and in assay [8] was inactive.
With `CCCNCc1ccc(-c2ccc(CN(C(=O)c3nn(-c4ccccc4)nc3C)C3CCOCC3)cc2)nc1`, the figures for the growth inhibition in assay [1] and in assay [4] were -6% and 98% (active), respectively. For the same molecule, the inhibition in assay [2] was 14%; in assay [3] it was 4%. Also, the outcome in assay [5], in assay [6], in assay [7] and in assay [8] was inactive.
On to `CC(=O)Nc1nc(C(=O)Nc2cccc(-c3ccc(-c4nc5ccc(F)cc5[nH]4)cc3)c2)cs1`, for which the growth inhibition in assay [1] is 32%; in assay [4], 101% (active). The values for the inhibition in assay [2] and in assay [3] were 54% (active) and -4%, respectively. Besides, the result in assay [5], in assay [6], in assay [7] and in assay [8] was inactive.
In the case of `CCN(CC)C(=NCCCCCCN=C(NC(N)=NCc1ccc(Cl)cc1)N(CC)CC)NC(N)=NCc1ccc(Cl)cc1`, the growth inhibition in assay [1] and in assay [4] was 100% (active) throughout. The inhibition in assay [2] was 18%; in assay [3], -3%. Further, the outcome in assay [5], in assay [6], in assay [7] and in assay [8] was inactive.
In the case of `Cc1ccccc1NC(=O)NC1CCN(CCCCCNC(=O)/C=C/c2ccc(Cl)c(Cl)c2)CC1`, the growth inhibition in assay [1] is 20%; in assay [4], 102% (active). For the same molecule, the inhibition in assay [2] is 13%; in assay [3], -6%. Also, the result in assay [5], in assay [6], in assay [7] and in assay [8] was inactive.
`N#Cc1ccc2c(c1)CCN(CCC1CCC(NC(=O)/C=C/c3ccc4[nH]ccc4c3)CC1)CC2` (stereo not given): the values for the growth inhibition in assay [1] and in assay [4] were 27% and 93% (active), respectively. Also, the inhibition in assay [2] and in assay [3] was 2% throughout. Also, the result in assay [5], in assay [6], in assay [7] and in assay [8] was inactive.
Take `COc1ccc(OCC(=O)Nc2nc(-c3ccc(OC)cc3)c(C)s2)cc1`: the growth inhibition is 87% (active) in assay [1] and 100% (active) in assay [4]. Moreover, the inhibition in assay [2] was -3%; in assay [3], -6%. In addition, the outcome in assay [5], in assay [6], in assay [7] and in assay [8] was inactive.
As for `O=C(NC1CC1)c1cnc(N2CCC(COc3cccc(F)c3)CC2)c(Cl)c1`, the growth inhibition in assay [1] is 87% (active); in assay [4], 89% (active). The inhibition is 1% in assay [2] and 5% in assay [3]. In addition, the result in assay [5], in assay [6], in assay [7] and in assay [8] was inactive.
Regarding `O=C(Nc1cccc(CN2CCCN(Cc3ccc(O)cc3)CC2)c1)c1cccc(C(F)(F)F)c1`, the growth inhibition was 71% (active) in assay [1] and 101% (active) in assay [4]. For the same molecule, the inhibition was 9% in assay [2] and 3% in assay [3]. Moreover, the outcome in assay [5], in assay [6], in assay [7] and in assay [8] was inactive.
Regarding `Cc1cc(Nc2ccc(O)cc2)nc2cccc(O)c12`, the growth inhibition in assay [1] was 28%; in assay [4], 99% (active). In addition, the results for the inhibition in assay [2] and in assay [3] were 22% and -6%, respectively. Also, the result in assay [5], in assay [6], in assay [7] and in assay [8] was inactive.
Regarding `CN(Cc1cccc(C#N)c1)C1CCN(c2cc(NC(=O)c3ccc(F)cc3)ccn2)CC1`, the values for the growth inhibition in assay [1] and in assay [4] were 23% and 97% (active), respectively. Further, the inhibition in assay [2] is 4%; in assay [3] it was -1%. The outcome in assay [5], in assay [6], in assay [7] and in assay [8] was inactive.

For the origin of these results see PubChem BioAssay.
